Assay results taken from PubChem BioAssay AID1159580 (chemical genetic matrix, 2015).
About 2,000 (36%) of roughly 5,500 compounds were called active. About 18% were inconclusive and are not listed. Rule as the data show it: active = normalized growth mostly below about 0.91 (no sharp cut-off); inconclusive = no clear call, values can overlap the other calls; inactive = mostly above about 0.92. This is one part of the list.

Experiment: chemical genetic growth profiling, strain panel (AID 1159580);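 also: tested at 20 µM; growth read once vehicle control cultures reached saturation at 30 °C; 1 = growth at the plate median or of vehicle wells; lower values mean less growth of the strain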
Conditions: S. cerevisiae deletion strains, growth OD

Measured: normalized growth

N#Cc1nn(-c2c(Cl)cc(C(F)(F)F)cc2Cl)c(N)c1S(=O)C(F)(F)F (stereo not drawn)
active: locus YBR009C, strain hhf1, active compounds read low 0.895 | locus YDR137W, strain rgp1, active compounds read low 0.576 | locus YDR195W, strain ref2 1.15 [resistant] | locus YLR221C, strain rsa3, active compounds read low 0.89 | locus YLR262C, strain YPT6 (second series), active compounds read low 0.521 | locus YLR342W, strain FKS1, active compounds read low 0.889 | locus YML120C, strain ndi1, active compounds read low 0.909
inactive: locus YAL021C, strain ccr4, active compounds read low 0.995 | locus YAL026C, strain drs2, active compounds read low 0.947 | locus YAL030W, strain snc1, active compounds read low 0.986 | locus YBL061C, strain skt5, active compounds read low 0.99 | locus YBR023C, strain chs3, active compounds read low 1 | locus YBR171W, strain sec66, active compounds read low 0.961 | locus YBR231C, strain swc5, active compounds read low 1.01 | locus YBR279W, strain paf1, active compounds read low 1 | locus YCL011C, strain gbp2, active compounds read low 0.951 | locus YCL016C, strain dcc1, active compounds read low 1.04 | locus YCL069W, strain vba3, active compounds read low 0.998 | locus YCR088W, strain abp1, active compounds read low 0.993 | locus YDL005C, strain med2, active compounds read low 0.987 | locus YDL040C, strain nat1, active compounds read low 0.982 | locus YDR001C, strain nth1, active compounds read low 0.992 | locus YDR069C, strain doa4, active compounds read low 0.965 | locus YDR159W, strain sac3, active compounds read low 0.888 | locus YDR297W, strain sur2, active compounds read low 0.961 | locus YDR334W, strain swr1, active compounds read low 0.962 | locus YDR335W, strain msn5, active compounds read low 1.01 | locus YDR392W, strain spt3, active compounds read low 0.785 | locus YEL003W, strain gim4, active compounds read low 0.936 | locus YEL037C, strain rad23, active compounds read low 0.986 | locus YEL061C, strain CIN8 (second series), active compounds read low 0.973 | locus YER015W, strain faa2, active compounds read low 0.955 | locus YER016W, strain bim1, active compounds read low 1.01 | locus YER111C, strain swi4, active compounds read low 1.01 | locus YER155C, strain BEM2 (second series), active compounds read low 1.02 | locus YFR010W, strain ubp6, active compounds read low 0.939 | locus YGL167C, strain pmr1, active compounds read low 0.966 | locus YGL173C, strain kem1, active compounds read low 0.979 | locus YGL227W, strain vid30, active compounds read low 0.99 | locus YGL240W, strain doc1, active compounds read low 0.959 | locus YGL253W, strain hxk2, active compounds read low 0.929 | locus YHR013C, strain ard1, active compounds read low 1.01 | locus YHR027C, strain rpn1, active compounds read low 0.968 | locus YHR030C, strain SLT2, active compounds read low 1.01 | locus YHR079C, strain IRE1, active compounds read low 1.02 | locus YHR142W, strain chs7, active compounds read low 0.956 | locus YJL092W, strain hpr5, active compounds read low 0.992 | locus YJL095W, strain BCK1 (second series), active compounds read low 0.983 | locus YJL095W, strain BCK1, active compounds read low 0.991 | locus YJL115W, strain asf1, active compounds read low 0.99 | locus YJL129C, strain trk1, active compounds read low 1.01 | locus YJL154C, strain vps35, active compounds read low 0.978 | locus YJL164C, strain tpk1, active compounds read low 0.926 | locus YJL166W, strain qcr8, active compounds read low 0.94 | locus YJR066W, strain TOR1, active compounds read low 0.962 | locus YKL160W, strain elf1, active compounds read low 1.03 | locus YKR026C, strain gcn3, active compounds read low 0.98 | locus YKR091W, strain srl3, active compounds read low 0.989 | locus YLL001W, strain dnm1, active compounds read low 0.918 | locus YLL026W, active compounds read low 0.984 | locus YLL041C, strain sdh2, active compounds read low 0.996 | locus YLR027C, strain aat2, active compounds read low 0.955 | locus YLR113W, strain HOG1, active compounds read low 0.964 | locus YLR258W, strain gsy2, active compounds read low 1.01 | locus YLR320W, strain mms22, active compounds read low 0.907 | locus YLR357W, strain rsc2, active compounds read low 0.979 | locus YLR370C, strain arc18, active compounds read low 1.01 | locus YLR384C, strain iki3, active compounds read low 1.01 | locus YMR058W, strain fet3, active compounds read low 0.952 | locus YMR125W, strain sto1, active compounds read low 1.03 | locus YMR129W, active compounds read low 1.01 | locus YMR205C, strain PFK2, active compounds read low 0.981 | locus YMR231W, strain pep5, active compounds read low 0.998 | locus YNL071W, strain lat1, active compounds read low 0.978 | locus YNL183C, strain NPR1, active compounds read low 0.951 | locus YNL209W, strain ssb2, active compounds read low 0.995 | locus YNL248C, strain rpa49, active compounds read low 1.01 | locus YNL322C, strain KRE1 (second series), active compounds read low 1 | locus YNR049C, strain mso1, active compounds read low 1 | locus YOR001W, strain rrp6, active compounds read low 0.901 | locus YOR070C, strain gyp1, active compounds read low 1 | locus YOR080W, strain dia2, active compounds read low 0.991 | locus YOR083W, strain WHI5, active compounds read low 0.941 | locus YOR106W, strain vam3, active compounds read low 0.981 | locus YOR231W, strain MKK1, active compounds read low 1 | locus YOR265W, strain rbl2, active compounds read low 0.967 | locus YOR270C, strain vph1, active compounds read low 0.794 | locus YOR290C, strain snf2, active compounds read low 1.02 | locus YPL051W, strain arl3, active compounds read low 1.04 | locus YPL078C, strain atp4, active compounds read low 0.99 | locus YPL106C, strain sse1, active compounds read low 1.15 | locus YPL240C, strain hsp82, active compounds read low 0.996 | locus YPL256C, strain CLN2, active compounds read low 1.04
